Hits are enriched below; roughly 11% of the tested compounds scored in any of these assays.
BAZ2B block: blocks human BAZ2B; Q9UIF8; AlphaScreen BAZ2B-H3K14Ac peptide displacement; Potency, µM (highest dose often 114 µM), for inactives: at the top dose activity change, negative = inhibition, most hits filed as inhibitors; hit rate 4.4% among 360,000; also: % is scaled to controls: 0 for no effect and ±100 for the full control effect; nearly all actives have a fitted effect of over 60% in size
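BAZ2B (50 nM) with biotin-H3(5-23)K14Ac peptide (50 nM) in PBS pH 7.4, 0.01% Tween-20, preformed 30 min, then compound 30 min at room temperature; top concentration 110uM. AlphaScreen streptavidin donor/nickel chelate acceptor beads (10 ug/mL final), 20 min dark, signal read.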
HP1b binding inh: HP1-beta chromodomain-methylated histone interaction inhibition; P83916; AlphaScreen HP1-beta / biotin-H3K9me3 peptide binding; Potency, µM (doses to about 114 µM), for the others: top-dose activity change, negative = inhibition, most hits filed as inhibitors; hit rate 0.56% among 390,000; AID 540317; also: nearly all actives have a fitted effect of over 70% in size
Target sequence (P83916 whole entry, looked up): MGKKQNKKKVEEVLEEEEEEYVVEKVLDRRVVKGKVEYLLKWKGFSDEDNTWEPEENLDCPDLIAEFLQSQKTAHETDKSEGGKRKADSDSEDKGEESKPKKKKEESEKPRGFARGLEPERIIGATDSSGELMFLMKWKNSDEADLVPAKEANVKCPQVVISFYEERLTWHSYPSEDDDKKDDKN
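HP1-beta protein (50 nM final) preincubated 30 min at room temperature with biotinylated H3(1-18)K9me3 peptide (50 nM) in PBS pH 7.4, 0.01% Tween-20, then compound added for 30 min. AlphaScreen streptavidin donor/nickel chelate acceptor beads (10 ug/mL final), 30 min dark, luminescence read.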
JMJD2A Tudor inh: JMJD2A Tudor domain (human) inhibition; Potency, µM (doses to about 114 µM), for the others: at the top dose activity change, negative = inhibition, most hits filed as inhibitors; O75164; AlphaScreen JMJD2A-Tudor / H3K4me3 peptide binding; hit rate 4.4% among 390,000; AID 504339; also: % is scaled to controls: 0 for no effect and ±100 for the full control effect; nearly all actives have a fitted effect of over 50% in size
L3MBTL1 inh: blocks human L3MBTL1; Potency, µM (top dose mostly 57.1 µM), for the others: at the highest dose activity, negative = inhibition, most hits filed as inhibitors; Q9Y468; AlphaScreen L3MBTL1–H3K9me1 peptide binding; AID 485360; hit rate 0.66% among 230,000; also: % is scaled to controls: 0 for no effect and ±100 for the full control effect; nearly all actives have a fitted effect of over 60% in size
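L3MBTL1 (50 nM) pre-complexed 30 min with biotinylated H3(1-15)K9me1 peptide (75 nM), then compounds added for 30 min at room temperature; AlphaScreen streptavidin donor/nickel chelate acceptor beads (10 ug/mL final) read after 30 min dark incubation.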
G9a inh: blocks human histone lysine methyltransferase G9a | Potency, µM (top dose mostly 102 µM), for the others: at the top dose activity, negative = inhibition, hits mostly inhibitors | G9a H3K9 monomethylation, AlphaScreen, 2 h | Q96KQ7 | hit rate 8.8% among 350,000; also: % is scaled to controls: 0 for no effect and ±100 for the full control effect; nearly all actives have a fitted effect of over 75% in size
Target sequence (Q96KQ7 913-1193 limits assumed): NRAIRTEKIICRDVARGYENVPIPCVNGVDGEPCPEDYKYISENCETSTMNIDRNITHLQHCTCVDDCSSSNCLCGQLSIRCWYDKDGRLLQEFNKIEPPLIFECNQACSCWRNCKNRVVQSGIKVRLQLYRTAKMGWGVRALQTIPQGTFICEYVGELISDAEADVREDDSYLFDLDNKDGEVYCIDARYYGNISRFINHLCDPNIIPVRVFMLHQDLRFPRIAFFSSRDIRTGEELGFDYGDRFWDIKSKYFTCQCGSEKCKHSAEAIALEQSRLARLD
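Compounds were preincubated with 20 nM G9a for 15 min, after which biotinylated H3K9 peptide (500 nM) and SAM (20 uM) started a 2 h room-temperature reaction. Monomethylated product was quantified by antibody-based AlphaScreen chemiluminescence.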
Starred values were filed as active, the others as inactive; ? = inconclusive; / = no result shown; [ ] = dose if it differs, or a comment. Calls follow the shape of the dose curve; as a rule, active = well fitted inhibition curve with a large enough effect; inconclusive = small, poorly fitted or top-dose-only effect; inactive = no such curve, though single readings can be large or run the other way. Potency is read from the fitted curve at half-maximal effect.

SMILES	BAZ2B block	HP1b binding inh	JMJD2A Tudor inh	L3MBTL1 inh	G9a inh
CCc1ccc(NC(=O)CCS(=O)(=O)c2cccc3nsnc23)cc1	-7%	9%	-18%	/	40µM*
O=C(NCc1ccco1)c1ccc(COc2ccccc2Cl)cc1	-3%	-24%	56µM*	-5%	?
Cc1ccccc1C(=O)Nc1ccc2c(C#N)c3nc4ccccc4nc3n2c1	50µM*	-10%	-32%	?	5µM*
COc1cc(C(=O)Oc2c(OC)cc(C(=S)N3CCOCC3)cc2OC)cc(OC)c1OC	-33%	21%	-28%	-4%	?
O=S1(=O)C=C(SCCN2CCCCC2)c2ccccc21	-8%	37%	13%	-7%	50µM*
CCn1ccc2c(OCC(=O)Nc3ccc(C)c(Cl)c3)cccc2c1=O	-16%	21%	-12%	/	3%[59 µM]
Cc1cc(C)c2c(N)c(C(=O)N3CCc4ccccc4C3)sc2n1	-15%	99%	1%	1%	71µM*
CCCCCCCCCCCCCCCCCCNc1ccn(C2OC(COP(=O)(O)OCC3OC(n4cc(F)c(=O)[nH]c4=O)CC3O)C(O)C2O)c(=O)n1 (stereo not given)	/	-15%	56µM*	/	/
CCn1cc(C(=O)N2CCN(c3cccc(C)c3C)CC2)c2cc(OC)c(OC)cc2c1=O	-31%	0%	-25%	/	-29%[59 µM]
COc1ccc(CC(=O)Nc2c(C(=O)Nc3ccccc3F)oc3ccccc23)cc1	-29%	39%	5%	/	4%[59 µM]
Cc1ccc(C(C(=O)NC2CCCCC2)N(Cc2ccccc2)C(=O)Cc2c[nH]c3ccccc23)o1 (stereo not given)	?	1%	?	-11%	2.5µM*
COc1ccc2c(c1)CC/C2=N\OC(=O)c1ccccc1OC	-24%	31%	-14%	-8%[11.4 µM]	-8%
CCOC(=O)/C(=N/Nc1ccccc1OC)N1CCCc2ccccc21	-16%	41%	-3%	-9%	2.5µM*
O=C(CSc1nnc(-c2ccccc2)n1-c1ccccc1)NCc1ccco1	-29%	5%	-18%	/	?
Cc1ccc(S(=O)(=O)c2ccc(C)cc2)cc1	4%	32%	-7%	/	28%[59 µM]
Cc1sc2nc3ccc(NCc4ccco4)nn3c(=O)c2c1C	-7%	73%	-32%	5%	18µM*
OC(CN(Cc1ccccc1)Cc1ccccc1)c1ccccc1 (stereo not given)	/	85%[57 µM]	148%	/	/
COc1cc(/C=N/Nc2ccccc2)ccc1OC(=O)c1cccs1	16%	23%	-13%	20%	28µM*
COc1ccc(C(=O)N/N=C/c2cc3ccccc3[nH]c2=S)cc1	?	-5%	3.2µM*	/	0.71µM*
CC(C)(C)c1ccc(CNc2cc(N3CCOCC3)ccc2[N+](=O)[O-])cc1	?	?	?	-26%	25µM*
COc1ccc(CCNC(=O)C2CCC(C(C)(C)C)CC2)cc1OC (stereo not given)	-20%	28%	-1%	/	-20%
C/C=C/c1ccc(OCCCNC)c(OC)c1	50µM*	?	1.1µM*	/	16µM*
Cc1cc(NC(=O)CSc2nnc(-c3ccncc3)n2N)ccc1Br	11%	15%	79µM*	2%	35µM*
CC1(C)CC(=O)c2cc(N=C/C(C(=O)c3ccccc3)=C(\O)c3ccccc3)c(=O)oc2C1	-28%	36%	?	19%	25µM*
COC(=O)C1CC1[C@H](NC(=O)c1cccnc1)c1ccccc1 (stereo not given in full)	/	27%	-8%	/	/
SMILES	BAZ2B block	HP1b binding inh	JMJD2A Tudor inh	L3MBTL1 inh	G9a inh
C=CCN1C(=O)/C(=C\C=C2\N(C)c3ccccc3C2(C)C)SC1=S	?	?	?	-11%	16µM*
CCOC(=O)N1CCc2c(sc3c2c(=O)n(Cc2ccccc2)c(=O)n3CC(=O)Nc2ccc(F)cc2)C1	-13%	43%	-9%	/	5%[59 µM]
O=C(Cc1ccc(Cl)cc1)NCCc1csc2nc(-c3ccccc3F)nn12	2%	22%[57 µM]	-7%	/	4%[59 µM]
COc1ccc2c(c1)c1c(c(=O)n(-c3ccc(OC)c(OC)c3)c(=O)n1Cc1ccccc1F)n2C	0%	39%	-6%	/	?
COc1ccc(N=C2NN=C(c3ccc4c(c3)OCCO4)CS2)cc1	?	?	?	/	45µM*
O=C(OCC#CCSc1nnc(-c2cccc3ccccc23)o1)c1ccc(SC(F)(F)F)cc1	/	/	23%	/	/
O=C(O)/C=C\C(=O)Nc1ccc(N2CCN(c3cccc(Cl)c3)CC2)cc1	35µM*	?	-11%[11.4 µM]	-12%	/
O=C(NN1C(=O)/C(=C/c2cccs2)SC1=S)c1ccccc1	11%	35%	-6%	8%	7%[59 µM]
COc1ccc(-c2cc(C)no2)cc1S(=O)(=O)NC1CCC(C)CC1 (stereo not given)	-9%	22%	-15%	/	0%[59 µM]
Cc1ccc(OCC(=O)NCc2n[nH]c(=O)c3ccccc23)cc1	-6%	12%	-14%	8%	8%[0.501 µM]
CN=c1scc(-c2c[nH]c3ccccc23)n1C	-13%	17%	-19%	1%	40µM*
Cc1ccc(-n2c(C)cc(C(=O)CSc3nnnn3C)c2C)cc1	50µM*	-18%	?	-20%	14µM*
CC(C)CN(C[C@@H](O)[C@H](Cc1ccccc1)NC(=O)O[C@H]1CO[C@H]2OCC[C@H]21)S(=O)(=O)c1ccc(N)cc1	/	/	/	/	8%[12.7 µM]
CCN(CC)CCN(C(=O)c1ccc2ccccc2c1)c1nc2cc3c(cc2s1)OCO3	?	15%	?	/	40µM*
CCOC(=O)C1CCCN(C(=O)c2cc(Cl)ccc2Cl)C1 (stereo not given)	-3%	21%	-11%	7%	45µM*
O=c1c(-c2ccc(Cl)cc2)nc2cnc(N3CCNCC3)nc2n1Cc1cccs1	/	/	/	/	6%[0.501 µM]
COc1ccc(NC(=O)CCc2nnc3ccc(NCc4ccco4)nn23)cc1	-30%	21%	-28%	/	18%
CCOC(=O)C1=C(C)N=c2s/c(=C\c3ccc(OCC(=O)O)cc3)c(=O)n2C1c1ccccc1OC (stereo not given)	79µM*	-19%	89µM*	/	-35%[2.33 µM]
N#Cc1ccccc1NC(=O)C(=O)NCC(c1ccc2c(c1)OCO2)N1CCOCC1 (stereo not given)	-7%	5%[57 µM]	-15%	/	-4%[59 µM]
N#Cc1nc(-c2ccc(COc3ccc(Cl)cc3)o2)oc1N1CCN(c2ccccc2)CC1	-8%	11%	-17%	/	-8%[59 µM]
COC(=O)c1cc2oc3ccccc3c2n1Cc1c(F)cccc1Cl	6%	37%	-17%	/	13%[59 µM]
COc1ccc(Nc2cc(C(=O)NCCCN3CCN(c4ccccc4F)CC3)c3ccccc3n2)c(OC)c1	/	-33%	10µM*	/	13µM*
COc1ccc(-c2nsc(NC(=O)COc3ccc(C)c(C)c3)n2)cc1	-5%	32%	-8%	/	-30%[59 µM]
CS(=O)(=O)c1ccc(C(=O)OCC(=O)N2CCc3ccccc32)cc1[N+](=O)[O-]	/	14%	-30%	/	/
Cc1ncc(CO)c2c1Oc1nc(-c3ccc(F)cc3)nc(SCC(=O)N3CCCCC3)c1C2	-22%	31%	-9%	/	-8%[59 µM]
Cc1nc2cc(NC(=O)NCc3ccco3)ccc2n1C	-7%	15%	-21%	11%[11.4 µM]	-25%[59 µM]
